Data published in the supplement of paper PMC8728848.
The full list was thinned out, with the strongest signals kept by preference.

What was measured:
Test in all cases: glycan array binding signal (z-score within array); higher = stronger binding
Conditions in all cases: glycan notation: IUPAC condensed, linker removed
Glc(a1-2)Glc = molecular target: Glc(a1-2)Glc
Summary of the method: (§1)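 The binding signal is a Z-score computed within each array and averaged over linkers. Arrays of the same protein sequence at different concentrations or buffers were also averaged together. Data originate from 3228 arrays in the Consortium for Functional Glycomics database, kept only where the protein sequence was available.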

Glc(a1-3)Glc(a1-3)Glc = molecular target: Glc(a1-3)Glc(a1-3)Glc
Summary of the method: as §1

[1] = molecular target: Glc(a1-3)Glc(a1-3)Glc(a1-3)Glc(a1-3)Glc(a1-3)Glc
Summary of the method: as §1

Glc(b1-2)Glc = molecular target: Glc(b1-2)Glc
Summary of the method: as §1

[2] = molecular target: Glc(b1-3)Glc(b1-3)Glc(b1-3)Glc(b1-3)Glc(b1-3)Glc(b1-3)Glc(b1-3)Glc
Summary of the method: as §1

[3] = molecular target: Glc(b1-3)Glc(b1-3)[Glc(b1-6)]Glc(b1-3)Glc(b1-3)Glc(b1-3)Glc(b1-3)Glc(b1-3)Glc(b1-3)Glc
Summary of the method: as §1

[4] = molecular target: Glc(b1-3)[Glc(b1-6)]Glc(a1-3)Glc(b1-3)[Glc(b1-6)]Glc
Summary of the method: as §1

[5] = molecular target: Glc(b1-4)Glc(b1-4)Glc(b1-4)Glc(b1-3)Glc
Summary of the method: as §1

[6] = molecular target: Glc(b1-6)Glc(b1-6)Glc(b1-6)Glc(b1-6)Glc(b1-6)Glc(b1-6)Glc(b1-6)Glc(b1-6)Glc(b1-6)Glc(b1-6)Glc(b1-6)Glc(b1-6)Glc(b1-6)Glc(b1-6)Glc
Summary of the method: as §1

[7] = molecular target: Glc(a1-3)Glc(a1-3)Glc(a1-3)Glc(a1-3)Glc
Summary of the method: as §1

[8] = molecular target: Glc(a1-3)Glc(a1-3)Glc(a1-3)Glc(a1-3)Glc(a1-3)Glc(a1-3)Glc(a1-3)Glc(a1-3)Glc(a1-3)Glc(a1-3)Glc(a1-3)Glc
Summary of the method: as §1

[9] = molecular target: Glc(b1-2)Glc(b1-2)Glc(b1-2)Glc
Summary of the method: as §1

[10] = molecular target: Glc(b1-2)Glc(b1-2)Glc(b1-2)Glc(b1-2)Glc(b1-2)Glc(b1-2)Glc(b1-2)Glc(b1-2)Glc
Summary of the method: as §1

[11] = molecular target: Glc(b1-3)Glc(b1-3)Glc(b1-3)Glc(b1-3)Glc(b1-3)Glc(b1-3)Glc(b1-3)Glc(b1-3)Glc(b1-3)Glc(b1-3)Glc(b1-3)Glc
Summary of the method: as §1

[12] = molecular target: Glc(b1-3)Glc(b1-3)Glc(b1-3)Glc(b1-3)Glc(b1-3)Glc(b1-3)Glc(b1-3)Glc(b1-3)Glc(b1-3)Glc(b1-3)Glc(b1-3)Glc(b1-3)Glc
Summary of the method: as §1

Glc(b1-4)Glc(b1-4)Glc = molecular target: Glc(b1-4)Glc(b1-4)Glc
Summary of the method: as §1

[13] = molecular target: Glc(b1-4)Glc(b1-4)Glc(b1-4)Glc(b1-4)Glc(b1-4)Glc(b1-4)Glc(b1-4)Glc
Summary of the method: as §1

[14] = molecular target: Glc(b1-6)Glc(b1-6)Glc(b1-6)Glc
Summary of the method: as §1

[15] = molecular target: Xyl(b1-4)Xyl(b1-4)Xyl(b1-4)Xyl(b1-4)Xyl(b1-4)Xyl
Summary of the method: as §1

[16] = molecular target: Glc(a1-6)Glc(a1-6)Glc(a1-6)Glc(a1-6)Glc(a1-6)Glc(a1-6)Glc(a1-6)Glc
Summary of the method: as §1

[17] = molecular target: Glc(b1-2)Glc(b1-2)Glc(b1-2)Glc(b1-2)Glc(b1-2)Glc(b1-2)Glc(b1-2)Glc
Summary of the method: as §1

[18] = molecular target: Glc(b1-2)Glc(b1-2)Glc(b1-2)Glc(b1-2)Glc(b1-2)Glc(b1-2)Glc(b1-2)Glc(b1-2)Glc(b1-2)Glc(b1-2)Glc
Summary of the method: as §1

[19] = molecular target: Glc(b1-2)Glc(b1-2)Glc(b1-2)Glc(b1-2)Glc(b1-2)Glc(b1-2)Glc(b1-2)Glc(b1-2)Glc(b1-2)Glc(b1-2)Glc(b1-2)Glc(b1-2)Glc
Summary of the method: as §1

[20] = molecular target: Glc(b1-3)Glc(b1-3)Glc(b1-3)Glc(b1-3)Glc(b1-3)Glc(b1-3)Glc(b1-3)Glc(b1-3)Glc(b1-3)Glc(b1-3)Glc
Summary of the method: as §1

[21] = molecular target: Glc(b1-3)Glc(b1-3)Glc(b1-3)[Glc(b1-6)]Glc(b1-3)Glc(b1-3)Glc(b1-3)Glc(b1-3)[Glc(b1-6)]Glc(b1-3)Glc
Summary of the method: as §1

Glc(b1-3)Glc(b1-4)Glc = molecular target: Glc(b1-3)Glc(b1-4)Glc
Summary of the method: as §1

[22] = molecular target: Glc(b1-6)Glc(b1-6)Glc(b1-6)Glc(b1-6)Glc(b1-6)Glc(b1-6)Glc(b1-6)Glc(b1-6)Glc(b1-6)Glc(b1-6)Glc
Summary of the method: as §1

[23] = molecular target: Man(b1-4)Man(b1-4)Man(b1-4)Man
Summary of the method: as §1

B1: Cel5A (Cellvibrio mixtus), A0A266Q9Z0 (protein)
chain: TSVAGCSGVTAWNSTAVYTGGNEVVRNGVKYQAKWWTQGQDPVTNSSADGVWANKGQC
With B1 the “glycan array binding signal (z-score)” value (Glc(a1-2)Glc) was -0.981, the “glycan array binding signal (z-score)” value (Glc(a1-3)Glc(a1-3)Glc) was -0.977 and the “glycan array binding signal (z-score)” value [1] was -0.941. For the same binder, the “glycan array binding signal (z-score)” value (Glc(b1-2)Glc) was -0.411, the “glycan array binding signal (z-score)” value [2] was 2.06 and the “glycan array binding signal (z-score)” value [3] was 2.2. The “glycan array binding signal (z-score)” value [4] was 2.44, the “glycan array binding signal (z-score)” value [5] was 1.17 and the “glycan array binding signal (z-score)” value [6] was -0.119.

B2: laminarinase (Bacillus halodurans), Q9KBL8 (protein)
chain: EETIELEGEVIPARLLSTKVKALNYDDYHNVLIDRCVEGGESIRGLGDGSWIAFHDINLEQPTNLLTVRAANENKQAVLEIRADRVDGPLVSQSVIPPTGGLQAWTTVTAQVNGETSEIRDLYLVFKGEFQLSWFSFS
With B2 the “glycan array binding signal (z-score)” value [7] was -0.688, the “glycan array binding signal (z-score)” value [8] was -0.654 and the “glycan array binding signal (z-score)” value [9] was 0.121. For the same binder, the “glycan array binding signal (z-score)” value [10] was 2.57, the “glycan array binding signal (z-score)” value [11] was 2.38 and the “glycan array binding signal (z-score)” value [12] was 2.46. For the same binder, the “glycan array binding signal (z-score)” value [3] was 2.85, the “glycan array binding signal (z-score)” value (Glc(b1-4)Glc(b1-4)Glc) was -0.573 and the “glycan array binding signal (z-score)” value [13] was -0.428. The “glycan array binding signal (z-score)” value [14] was -0.324 and the “glycan array binding signal (z-score)” value [15] was -0.466.

B3: Dectin-1 (Mus musculus), Q6QLQ4 (protein)
chain: EYGHNSGRNPEEKDNFLSRNKENHKPTESSLDEKVAPSKASQTTGGFSQPCLPNWIMHGKSCYLFSFSGNSWYGSKRHCSQLGAHLLKIDNSKEFEFIESQTSSHRINAFWIGLSRNQSEGPWFWEDGSAFFPNSFQVRNTAPQESLLHNCVWIHGSEVYNQICNTSSYSICEKEL
For B3, the “glycan array binding signal (z-score)” value [16] was -0.161, the “glycan array binding signal (z-score)” value [17] was -0.206 and the “glycan array binding signal (z-score)” value [18] was -0.206. For the same binder, the “glycan array binding signal (z-score)” value [19] was -0.182, the “glycan array binding signal (z-score)” value [20] was 0.83 and the “glycan array binding signal (z-score)” value [11] was 5.77. For the same binder, the “glycan array binding signal (z-score)” value [12] was 6.71, the “glycan array binding signal (z-score)” value [21] was -0.182 and the “glycan array binding signal (z-score)” value (Glc(b1-3)Glc(b1-4)Glc) was -0.182. For the same binder, the “glycan array binding signal (z-score)” value [22] was -0.13 and the “glycan array binding signal (z-score)” value [23] was -0.038.
